The source of these data is PubChem BioAssay (NCATS).

A number with no mark means an inactive call. Results filed as inconclusive are left out. Active and inactive are the calls of the source. Unless noted, the call rests on the fitted dose curve; in most records, active means well fitted curve in the direction sought with a large enough effect; inconclusive means small, poorly fitted or top-dose-only effect, or another doubt; inactive means no such curve, though single readings can be large; an effect the other way counts as inactive or inconclusive.

In experiment [1] the target is Glucocorticoid receptor (Homo sapiens) (UniProt P04150). The experiment in a line: GR-GFP Redistribution (AID 450;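 active means compounds whose dose series gives a full or clear partial fitted curve of increased nuclear translocation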; further: potency means the concentration at half of the fitted maximal effect).
The target is the same in experiment [2]. The experiment in a line: GR-EFC Redistribution (AID 451; calls by dose curve; further: potency means the concentration at half of the fitted maximal effect). The note with it: CHO-K1 GR-EFC translocation, beta-gal luminescence, 2 h. Put shortly: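 CHO-K1 cells stably expressing nuclear-localized β-gal enzyme acceptor and GR fused C-terminally to the enzyme donor fragment; ligand-driven nuclear translocation restores β-gal by complementation. Compounds titrated up to 46 uM final, 2 h at 37 °C; luminescence read.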

For experiment [3], the target named is Mitogen-activated protein kinase 10 (Mus musculus) (UniProt Q61831). Briefly: JNK3 AlphaScreen Assay (AID 530; active means well fitted curve in either direction with a large enough effect, not every such curve was filed as active;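 further: kinase came from lysate of stimulated human HepG2 cells; signal reports phosphorylation of biotinylated GST-cJun 1-79 at Ser73 with 10 µM ATP; series mostly up to about 57 µM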). Put shortly: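 Phosphorylation of biotinylated GST-cJun(1-79) at Ser73 is measured by AlphaScreen proximity luminescence. Enzyme is JNK3 in HepG2 lysates activated with interleukin-1beta and tumor necrosis factor alpha; ATP is 10 uM final.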
In general terms: Bead proximity is the source of the signal in Alpha formats.

Experiment [4] deals with 3',5'-cyclic-AMP phosphodiesterase 4B (Homo sapiens) (UniProt Q07343). The experiment in a line: qHTS Assay for Inhibitors of PDE-IV (AID 607; active means well fitted activation curve with a large enough effect in the main read-out, with a control signal flat, not every such curve was filed as active). Put shortly: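 The readout is membrane depolarisation from a cAMP-sensing CNG channel, detected with a potential dye at ex 535/em 590. Cells were HEK293-derived (endogenous PDE-IV) at 1000 cells/well, titrated up to 22.9 uM final.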

Experiment [5] deals with Cytochrome P450 2C9 (Homo sapiens) (UniProt P11712). The experiment in a line: qHTS Assay for Inhibitors and Substrates of Cytochrome P450 2C9 (AID 883). Further: nearly all actives have a fitted effect of over 60% in size. Further: potency means the concentration at half of the fitted maximal effect. The method, boiled down:
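CYP2C9 deoxyluciferin hydroxylation, 37C, 60 min with NADPH regeneration; 10nM enzyme, 100uM Luciferin-H (KM). Glo detection reagent stopped reaction; luminescence normalized to sulphaphenazole (57uM) full inhibition.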
(In general: qHTS replaces the single test concentration by a dilution series.)

In experiment [6] the target is Cytochrome P450 3A4 (Homo sapiens) (UniProt P08684). Briefly: qHTS Assay for Activators of Cytochrome P450 3A4 (AID 885). Further: nearly all actives have a fitted effect of over 65% in size. The method, boiled down: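 Activators are scored by enhanced luminescence from CYP3A4 conversion of luciferin-PPXE (25uM, equal to KM) to luciferin, after 60 min at RT with an NADPH-regenerating system.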
The target in experiment [7] is Cytochrome P450 2D6 (Homo sapiens) (UniProt P10635). The experiment in a line: qHTS Assay for Inhibitors and Substrates of Cytochrome P450 2D6 (AID 891).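 Further: luciferin methyl ether substrate demethylated by CYP2D6 with NADPH regeneration; nearly all actives have a fitted effect of over 60% in size.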 The method, boiled down: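 Luminescent read-out of luciferin formed by 5 nM human CYP2D6 demethylating 30 uM Luciferin-ME EGE (Km level) over 60 min at room temperature after NADPH regeneration addition. Data normalized to full inhibition by 1.43 uM quinidine.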

For experiment [8], the target named is DNA dC->dU-editing enzyme APOBEC-3G (Homo sapiens) (UniProt Q9HC16). Briefly: qHTS for inhibitors of Vif-A3G interactions: Validation (AID 588379). The method, boiled down:
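Yellow fluorescence (Ex 488, Em 500-530) of Vif-coexpressing HeLa A3G-eYFP cells, scanned by Acumen cytometer, reports blocked A3G degradation. Cells plated at 700/well overnight at 37 deg C before compound addition, then a further overnight compound incubation at 37 deg C.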

In experiment [9] the target is Cytochrome P450 2C19 (Homo sapiens) (UniProt P33261). Briefly: qHTS Assay for Inhibitors and Substrates of Cytochrome P450 2C19 (AID 899). Further: nearly all actives have a fitted effect of over 60% in size. Put shortly: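 In 50mM KPO4, the reaction held 5nM enzyme and KM-level (10uM) Luciferin-H EGE; it ran 60 min at 37C after NADPH regeneration and a 10 min compound preincubation. Luminescence values were scaled to 57uM ketoconazole as complete inhibition.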
Sequence of Cytochrome P450 2C19 (Homo sapiens) (P33261 whole entry, looked up): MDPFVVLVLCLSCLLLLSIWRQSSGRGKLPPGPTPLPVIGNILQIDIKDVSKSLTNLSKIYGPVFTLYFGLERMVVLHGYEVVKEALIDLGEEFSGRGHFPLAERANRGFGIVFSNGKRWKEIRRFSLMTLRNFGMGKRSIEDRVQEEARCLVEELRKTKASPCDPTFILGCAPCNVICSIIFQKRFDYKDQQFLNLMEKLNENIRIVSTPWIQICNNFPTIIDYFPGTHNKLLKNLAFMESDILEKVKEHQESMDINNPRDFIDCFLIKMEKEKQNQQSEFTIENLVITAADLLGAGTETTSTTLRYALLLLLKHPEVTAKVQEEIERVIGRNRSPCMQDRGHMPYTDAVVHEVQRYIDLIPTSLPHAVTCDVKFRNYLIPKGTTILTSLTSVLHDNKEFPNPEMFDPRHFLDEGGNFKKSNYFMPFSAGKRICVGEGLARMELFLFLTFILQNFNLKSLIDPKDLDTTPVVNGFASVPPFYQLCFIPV

Sequence of Glucocorticoid receptor (Homo sapiens) (P04150 whole entry, looked up, the tested form may be a part): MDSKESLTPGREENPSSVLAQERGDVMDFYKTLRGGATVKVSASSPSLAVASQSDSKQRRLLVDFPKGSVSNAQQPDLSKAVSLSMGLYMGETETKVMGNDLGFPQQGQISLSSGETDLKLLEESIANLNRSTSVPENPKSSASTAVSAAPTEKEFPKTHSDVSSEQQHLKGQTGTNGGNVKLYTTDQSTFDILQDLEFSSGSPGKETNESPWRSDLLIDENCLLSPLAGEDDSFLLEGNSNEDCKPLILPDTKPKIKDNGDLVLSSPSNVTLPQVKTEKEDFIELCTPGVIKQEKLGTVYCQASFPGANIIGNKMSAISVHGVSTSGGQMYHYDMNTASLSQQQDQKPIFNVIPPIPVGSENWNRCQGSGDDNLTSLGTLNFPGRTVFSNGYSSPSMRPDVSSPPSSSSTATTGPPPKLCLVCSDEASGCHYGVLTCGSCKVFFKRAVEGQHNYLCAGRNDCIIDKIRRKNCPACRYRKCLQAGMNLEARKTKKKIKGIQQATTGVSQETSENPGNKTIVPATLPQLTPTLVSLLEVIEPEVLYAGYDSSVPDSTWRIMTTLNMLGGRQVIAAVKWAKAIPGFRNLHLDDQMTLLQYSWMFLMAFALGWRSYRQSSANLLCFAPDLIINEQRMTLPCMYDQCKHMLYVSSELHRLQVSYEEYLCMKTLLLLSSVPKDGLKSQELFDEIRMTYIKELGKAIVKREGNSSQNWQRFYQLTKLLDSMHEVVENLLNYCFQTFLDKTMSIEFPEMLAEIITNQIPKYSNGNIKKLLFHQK
Sequence of Cytochrome P450 2D6 (Homo sapiens) (P10635 whole entry, looked up): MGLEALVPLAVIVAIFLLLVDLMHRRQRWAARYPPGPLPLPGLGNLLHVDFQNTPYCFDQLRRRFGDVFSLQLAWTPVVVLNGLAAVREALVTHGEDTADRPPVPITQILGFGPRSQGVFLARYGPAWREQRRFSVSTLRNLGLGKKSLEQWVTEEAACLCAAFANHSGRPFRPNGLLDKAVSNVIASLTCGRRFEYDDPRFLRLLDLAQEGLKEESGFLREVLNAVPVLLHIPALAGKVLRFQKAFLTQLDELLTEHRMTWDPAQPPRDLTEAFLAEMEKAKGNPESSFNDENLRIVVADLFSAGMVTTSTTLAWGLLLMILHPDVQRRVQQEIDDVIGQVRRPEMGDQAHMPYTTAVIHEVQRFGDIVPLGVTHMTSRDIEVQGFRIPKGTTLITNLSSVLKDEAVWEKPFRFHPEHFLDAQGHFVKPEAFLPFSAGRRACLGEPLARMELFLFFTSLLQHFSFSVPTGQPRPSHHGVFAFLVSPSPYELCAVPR
Sequence of Cytochrome P450 2C9 (Homo sapiens) (P11712 whole entry, looked up): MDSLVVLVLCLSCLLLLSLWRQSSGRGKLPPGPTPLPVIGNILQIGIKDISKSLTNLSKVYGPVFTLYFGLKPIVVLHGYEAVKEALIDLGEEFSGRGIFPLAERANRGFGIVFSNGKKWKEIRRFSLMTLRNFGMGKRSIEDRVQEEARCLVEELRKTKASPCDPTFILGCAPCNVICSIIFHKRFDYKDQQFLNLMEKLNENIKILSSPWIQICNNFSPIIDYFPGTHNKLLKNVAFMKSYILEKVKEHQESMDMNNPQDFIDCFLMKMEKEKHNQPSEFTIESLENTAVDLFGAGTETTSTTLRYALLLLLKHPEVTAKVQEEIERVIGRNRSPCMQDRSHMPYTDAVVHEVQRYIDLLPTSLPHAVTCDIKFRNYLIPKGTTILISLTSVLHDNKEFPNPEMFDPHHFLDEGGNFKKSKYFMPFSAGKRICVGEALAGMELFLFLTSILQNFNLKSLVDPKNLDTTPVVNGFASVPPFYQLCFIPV
Sequence of 3',5'-cyclic-AMP phosphodiesterase 4B (Homo sapiens) (Q07343 whole entry, looked up): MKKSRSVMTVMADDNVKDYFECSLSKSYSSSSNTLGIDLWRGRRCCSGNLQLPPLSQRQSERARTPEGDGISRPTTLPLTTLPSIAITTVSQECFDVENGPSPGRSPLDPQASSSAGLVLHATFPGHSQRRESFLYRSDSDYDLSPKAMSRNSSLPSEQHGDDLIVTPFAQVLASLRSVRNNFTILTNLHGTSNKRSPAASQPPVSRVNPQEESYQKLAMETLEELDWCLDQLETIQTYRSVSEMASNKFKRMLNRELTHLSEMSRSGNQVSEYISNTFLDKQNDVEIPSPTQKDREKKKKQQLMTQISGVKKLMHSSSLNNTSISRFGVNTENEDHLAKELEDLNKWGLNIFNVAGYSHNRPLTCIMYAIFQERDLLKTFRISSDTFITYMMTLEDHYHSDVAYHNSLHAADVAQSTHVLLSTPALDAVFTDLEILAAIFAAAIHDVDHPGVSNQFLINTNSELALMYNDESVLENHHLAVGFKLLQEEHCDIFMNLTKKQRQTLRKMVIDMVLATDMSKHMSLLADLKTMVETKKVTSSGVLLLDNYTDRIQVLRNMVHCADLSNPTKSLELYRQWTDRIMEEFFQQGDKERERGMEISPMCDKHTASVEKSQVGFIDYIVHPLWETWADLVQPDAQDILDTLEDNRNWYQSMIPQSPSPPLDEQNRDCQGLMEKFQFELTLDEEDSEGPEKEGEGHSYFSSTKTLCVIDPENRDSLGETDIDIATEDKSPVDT
Sequence of Cytochrome P450 3A4 (Homo sapiens) (P08684 whole entry, looked up): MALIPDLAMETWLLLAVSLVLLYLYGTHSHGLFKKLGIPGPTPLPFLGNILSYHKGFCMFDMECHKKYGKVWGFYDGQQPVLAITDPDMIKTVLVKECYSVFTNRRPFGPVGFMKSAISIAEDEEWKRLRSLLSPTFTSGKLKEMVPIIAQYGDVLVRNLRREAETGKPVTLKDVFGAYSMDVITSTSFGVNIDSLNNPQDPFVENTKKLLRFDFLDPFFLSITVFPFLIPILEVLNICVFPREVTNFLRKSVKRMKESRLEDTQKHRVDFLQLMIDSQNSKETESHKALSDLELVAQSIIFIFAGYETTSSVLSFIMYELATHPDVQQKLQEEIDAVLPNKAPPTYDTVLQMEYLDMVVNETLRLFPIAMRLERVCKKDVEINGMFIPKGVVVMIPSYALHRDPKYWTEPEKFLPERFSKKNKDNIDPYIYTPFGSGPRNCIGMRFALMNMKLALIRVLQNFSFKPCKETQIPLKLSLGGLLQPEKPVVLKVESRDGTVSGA
Sequence of DNA dC->dU-editing enzyme APOBEC-3G (Homo sapiens) (Q9HC16 whole entry, looked up): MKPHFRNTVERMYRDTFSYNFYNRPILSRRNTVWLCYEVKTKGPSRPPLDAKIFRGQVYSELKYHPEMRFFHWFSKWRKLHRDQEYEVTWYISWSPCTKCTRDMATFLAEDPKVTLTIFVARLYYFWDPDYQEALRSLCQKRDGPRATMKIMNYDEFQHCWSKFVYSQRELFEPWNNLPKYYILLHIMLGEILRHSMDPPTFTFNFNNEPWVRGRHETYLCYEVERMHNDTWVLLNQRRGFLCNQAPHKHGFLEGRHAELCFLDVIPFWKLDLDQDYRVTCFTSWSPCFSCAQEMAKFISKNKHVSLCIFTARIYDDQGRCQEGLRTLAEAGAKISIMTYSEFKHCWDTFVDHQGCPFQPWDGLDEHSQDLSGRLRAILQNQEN

On to `CC(=O)O[C@H]1C(=O)[C@]2(C)[C@H]([C@H](OC(=O)c3ccccc3)[C@@]3(O)C[C@H](OC(=O)[C@@H](O)[C@@H](NC(=O)c4ccccc4)c4ccccc4)C(C)=C1C3(C)C)[C@]1(OC(C)=O)CO[C@@H]1C[C@@H]2O`, for which the Potency in experiment [1] and in experiment [2] was above 46 µM in each case. Also, the Potency entry in experiment [3] and in [4] was “inactive” each time.
Turning to `COc1cc([C@@H]2Oc3cc([C@H]4Oc5cc(O)cc(O)c5C(=O)[C@H]4O)ccc3O[C@H]2CO)ccc1O`, the Potency in [1] is above 46 µM; in experiment [2], above 46 µM; in experiment [5], 2.51 µM (active). For the same molecule, the Potency result in experiment [3], in [4], in experiment [6] and in experiment [7] was “inactive” in each case. The molecule was called inactive in [8].
Take `COc1ccc(-c2coc3ccc(O[C@@H]4O[C@@H](COC(C)=O)[C@@H](OC(C)=O)[C@@H](OC(C)=O)[C@H]4OC(C)=O)c(OC(C)=O)c3c2=O)cc1`: the Potency in [1] and in [2] was above 46 µM throughout. Further, the Potency entry in [5], in experiment [7] and in experiment [9] was “inactive” in each case.
